# Source: PubChem (National Center for Advancing Translational Sciences (NCATS))
# BAZ2B block = qHTS Assay for Inhibitors of BAZ2B | Bromodomain adjacent to zinc finger domain protein 2B (Homo sapiens), Q9UIF8 | Potency, µM (titrated, usually from 114 µM), without a hit: top-dose activity change, negative = inhibition, usual class: inhibitors | 360,000 tested, 4.4% active | AlphaScreen BAZ2B-H3K14Ac peptide displacement; also: % is scaled to controls: 0 for no effect and ±100 for the full control effect; nearly all actives have a fitted effect of over 60% in size
# Target sequence (Q9UIF8 whole entry, looked up, the tested form may be a part): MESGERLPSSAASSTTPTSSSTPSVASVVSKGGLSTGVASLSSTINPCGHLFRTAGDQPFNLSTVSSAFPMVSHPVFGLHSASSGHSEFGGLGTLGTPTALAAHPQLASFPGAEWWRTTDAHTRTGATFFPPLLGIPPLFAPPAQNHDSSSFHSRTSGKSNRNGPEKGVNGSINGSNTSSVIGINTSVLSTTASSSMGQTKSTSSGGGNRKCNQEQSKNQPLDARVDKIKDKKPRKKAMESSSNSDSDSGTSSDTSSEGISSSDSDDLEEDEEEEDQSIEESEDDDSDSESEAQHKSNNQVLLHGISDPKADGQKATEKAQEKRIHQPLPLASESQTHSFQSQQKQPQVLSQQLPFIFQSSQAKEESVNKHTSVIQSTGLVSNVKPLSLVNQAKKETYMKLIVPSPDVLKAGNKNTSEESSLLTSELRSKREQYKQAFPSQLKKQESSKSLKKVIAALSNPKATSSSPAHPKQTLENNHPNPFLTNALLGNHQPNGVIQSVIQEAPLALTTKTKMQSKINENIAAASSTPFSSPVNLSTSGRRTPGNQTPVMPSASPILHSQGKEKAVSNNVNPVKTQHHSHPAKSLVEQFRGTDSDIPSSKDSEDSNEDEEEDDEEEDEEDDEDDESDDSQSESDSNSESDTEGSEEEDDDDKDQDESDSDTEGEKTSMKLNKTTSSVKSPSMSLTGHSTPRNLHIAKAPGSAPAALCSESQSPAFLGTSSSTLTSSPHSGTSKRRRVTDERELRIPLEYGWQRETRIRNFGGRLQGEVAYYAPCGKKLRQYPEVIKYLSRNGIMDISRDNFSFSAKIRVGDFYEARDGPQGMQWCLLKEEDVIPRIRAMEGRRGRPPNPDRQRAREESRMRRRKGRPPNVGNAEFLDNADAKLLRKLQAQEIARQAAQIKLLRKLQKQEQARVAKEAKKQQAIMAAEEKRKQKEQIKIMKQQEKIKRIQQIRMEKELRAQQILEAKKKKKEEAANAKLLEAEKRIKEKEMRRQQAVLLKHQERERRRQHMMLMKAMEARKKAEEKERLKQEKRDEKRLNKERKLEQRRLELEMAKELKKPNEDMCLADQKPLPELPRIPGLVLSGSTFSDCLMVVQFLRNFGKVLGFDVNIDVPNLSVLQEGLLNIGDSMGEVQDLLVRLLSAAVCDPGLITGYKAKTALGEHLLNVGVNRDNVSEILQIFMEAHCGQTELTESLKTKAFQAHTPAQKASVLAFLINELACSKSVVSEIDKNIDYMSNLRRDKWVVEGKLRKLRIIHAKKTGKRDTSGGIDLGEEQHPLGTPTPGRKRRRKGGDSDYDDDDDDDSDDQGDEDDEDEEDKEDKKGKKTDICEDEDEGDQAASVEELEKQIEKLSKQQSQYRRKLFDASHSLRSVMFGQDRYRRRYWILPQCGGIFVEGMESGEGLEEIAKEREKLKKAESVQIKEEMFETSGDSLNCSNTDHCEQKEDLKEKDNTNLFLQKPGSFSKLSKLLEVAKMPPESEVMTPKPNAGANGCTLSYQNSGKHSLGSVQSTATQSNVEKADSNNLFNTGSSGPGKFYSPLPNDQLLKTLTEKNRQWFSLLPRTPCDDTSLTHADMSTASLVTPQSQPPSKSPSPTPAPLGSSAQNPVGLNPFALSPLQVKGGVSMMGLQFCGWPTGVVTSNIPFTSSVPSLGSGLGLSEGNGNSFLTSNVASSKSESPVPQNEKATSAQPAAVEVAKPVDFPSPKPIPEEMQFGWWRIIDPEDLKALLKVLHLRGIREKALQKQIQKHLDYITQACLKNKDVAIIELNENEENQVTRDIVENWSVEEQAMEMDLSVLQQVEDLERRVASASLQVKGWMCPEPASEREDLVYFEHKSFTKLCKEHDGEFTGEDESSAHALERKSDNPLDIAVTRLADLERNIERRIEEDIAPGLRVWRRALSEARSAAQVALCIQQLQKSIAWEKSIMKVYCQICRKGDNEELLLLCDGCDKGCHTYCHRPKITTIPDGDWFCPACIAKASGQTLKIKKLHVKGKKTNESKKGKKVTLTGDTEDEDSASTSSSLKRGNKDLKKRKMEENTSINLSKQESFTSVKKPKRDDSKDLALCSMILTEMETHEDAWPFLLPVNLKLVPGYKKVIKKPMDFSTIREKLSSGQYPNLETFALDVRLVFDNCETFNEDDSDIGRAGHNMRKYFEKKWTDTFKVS
#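 AlphaScreen luminescence quantifies BAZ2B engagement of H3K14Ac peptide; the protein and biotinylated peptide are both at 50 nM final, buffer PBS pH 7.4 with 0.01% Tween-20, all steps at room temperature.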
# JMJD2A Tudor inh = qHTS Assay for Inhibitors of JMJD2A-Tudor Domain. Lysine-specific demethylase 4A (Homo sapiens), O75164. AlphaScreen JMJD2A-Tudor / H3K4me3 peptide binding. Potency, µM (highest dose often 114 µM), without a hit: at the top dose activity change, negative = inhibition, hits mostly inhibitors. 390,000 tested, 4.4% active. AID 504339, 2011; also: % is scaled to controls: 0 for no effect and ±100 for the full control effect; nearly all actives have a fitted effect of over 50% in size
# G9a block = qHTS Assay for Inhibitors of Histone Lysine Methyltransferase G9a. AID 504332, 2011. G9a H3K9 monomethylation, AlphaScreen, 2 h. Potency, µM (highest dose often 102 µM), inactives show top-dose activity, negative = inhibition, hits mostly inhibitors. Histone-lysine N-methyltransferase EHMT2 (Homo sapiens), Q96KQ7. 350,000 tested, 8.8% active; also: % is scaled to controls: 0 for no effect and ±100 for the full control effect; nearly all actives have a fitted effect of over 75% in size
#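 Readings reflect AlphaScreen signal from monomethyl-H3K9 antibody detection. HMT at 20 nM; substrate b-H3K9 500 nM; cofactor SAM 20 uM; 2 h RT reaction; compounds tested as titrations in qHTS with 15 min preincubation.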
# HP1b chromo inh = HTS for Inhibitors of HP1-beta Chromodomain Interactions with Methylated Histone Tails. Chromobox protein homolog 1 (Homo sapiens), P83916. AlphaScreen HP1-beta / biotin-H3K9me3 peptide binding. Potency, µM (series often up to 114 µM), inactives show top-dose activity change, negative = inhibition, most hits filed as inhibitors. 390,000 tested, 0.56% active; also: nearly all actives have a fitted effect of over 70% in size
#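 AlphaScreen: HP1-beta (50 nM) preformed 30 min with biotin-H3(1-18)K9me3 peptide (50 nM) in PBS pH 7.4, 0.01% Tween-20. Compound added for 30 min at RT, then streptavidin donor/nickel chelate acceptor beads (10 ug/mL) for 30 min.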
# PLK1 PBD block = qHTS for Inhibitors of PLK1-PDB (polo-like kinase 1 - polo-box domain): Primary Screen; Potency, µM, for the others: max response, negative = inhibition, usual class: inhibitors; Serine/threonine-protein kinase PLK1 (Homo sapiens), P53350; 360,000 tested, 2.8% active; Plk1 PBD binding of FITC phosphopeptide, fluorescence polarization; also: series mostly up to about 57 µM; % is scaled to controls: 0 for no effect and ±100 for the full control effect; nearly all actives have a fitted effect of over 65% in size
# Sfp PPTase inh = qHTS Assay for Inhibitors of Bacillus subtilis Sfp phosphopantetheinyl transferase (PPTase); Potency, µM, without a hit: largest response in the series, negative = inhibition, actives largely listed as inhibitors; 4'-phosphopantetheinyl transferase ffp (Bacillus subtilis), Q9F4F7; Biochemical Sfp PPTase activity, qHTS; 310,000 tested, 3.5% active;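 also: the enzyme is Sfp with the accession as filed and its product quenches rhodamine fluorescence; 0% = enzyme reaction without inhibitor and -100% = no enzyme wells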
#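 Fluorescence-quenching assay with 15 nM Sfp, 5 uM rhodamine-CoA and 12.5 uM BHQ-2-labelled ybbR peptide in pH 7.6 Hepes/MgCl2 buffer. Enzyme was pre-incubated with compound for 15 min at room temperature. Rate was taken from the 30-min fluorescence change (525/598 nm).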
# An asterisk follows results filed as active; ? = inconclusive; . = no result given; [ ] = dose if it differs, or a comment. Most compounds without a hit are left out; they make up all but 12% or so of the library. Calls follow the shape of the dose curve; as a rule, active = well fitted curve in the direction sought with a large enough effect; inconclusive = small, poorly fitted or top-dose-only effect, or another doubt; inactive = no such curve, though single readings can be large; an effect the other way counts as inactive or inconclusive. Potency is read from the fitted curve at half-maximal effect.
SMILES,BAZ2B block,JMJD2A Tudor inh,G9a block,HP1b chromo inh,PLK1 PBD block,Sfp PPTase inh
CC1Cc2ccccc2N1C(=O)c1cccnc1 (stereo not given),3.5%,-1.9%,50.1µM*,18.6%,1.4%,-5.1%
O=C(O)c1cccc(NC(=S)NC(=O)c2ccncc2)c1,.,?,44.7µM*,-19.3%,-5.0%,?
COC(=O)c1sc(NC(=O)c2ccco2)nc1C,-3.4%,-8.1%,26.0%,20.3%,-4.2%,12.5%
CSc1cnn(-c2ccccc2)c(=O)c1SC,-0.2%,-7.7%,-69.0%,9.2%,?,79.4µM*
NC(=S)N/N=C\c1c2ccccc2cc2ccccc12,-37.5%,-34.9%,7.08µM*,-0.2%,?,-19.1%
O=C(/C=C/c1ccc(O)c(O)c1)O[C@@H]1C[C@@](O)(C(=O)O)C[C@H](O)[C@@H]1O,.,.,.,.,.,50.1µM*
Cc1ccc(C(=O)OCC(=O)N(CC(C)C)c2c(N)n(Cc3ccccc3)c(=O)[nH]c2=O)s1,-5.7%,-4.2%,79.4µM*,22.7%,0.3%,7.3%
CCS(=O)(=O)c1ccc(OC)c(N=Nc2ccc(O)c3ncccc23)c1,8.91µM*,39.8µM*,14.1µM*,-1.8%,9.5%,-19.4%
CCNc1ncc2nc(-c3ccc(F)cc3)c(=O)n(Cc3ccc(F)cc3)c2n1,.,.,3.9%[0.501 µM],.,.,10.4%
Cc1ccc(-c2nn(-c3cc(N4CCNCC4)ccc3[N+](=O)[O-])c(=O)c3ccccc23)cc1,-36.9%,?,31.6µM*,?,-6.4%,-25.6%
CCOC(=O)C(Cc1ccccc1)C(=O)Nc1ccc(NC(=O)C(Cc2ccccc2)C(=O)OCC)cc1 (stereo not given),-2.8%,-1.0%,-33.0%[59 µM],36.8%,-0.5%,-5.5%
COc1ccc(-c2nc3sc(CCNC(=O)c4cc(OC)c(OC)c(OC)c4)c(C)n3n2)cc1,-1.7%,-14.6%,2.3%[59 µM],19.0%,.,.
CCOC(=O)C1=C(CC)Nc2ccccc2N/C1=N\S(=O)(=O)c1ccc2ccccc2c1,-21.5%,-21.1%,?,24.2%,-13.9%,4.6%
Cc1cccc(NS(=O)(=O)c2ccc3[nH]c(=O)oc3c2)c1C,.,-6.2%,.,31.5%,-1.6%,.
CCOC(=O)CC(NC(=O)c1cc2c(=O)n3cccc(C)c3nc2s1)c1ccc(OCC)c(OC)c1 (stereo not given),51.9%,4.1%,62.3%[59 µM],76.4%,.,.
O=C(NCc1ccco1)C12CC3CC(C1)CC(C(=O)NCc1ccco1)(C3)C2,-1.0%,-24.6%,?,11.4%,-4.7%,-9.5%
C=CCN(CC=C)S(=O)(=O)c1ncn[nH]1,79.4µM*,-34.2%,?,15.2%,-18.1%,-23.5%
O=S(=O)(NCCc1nnc2ccc(SCc3ccccc3Cl)nn12)c1ccccc1,?,-24.2%,-30.9%[59 µM],12.8%,.,.
Cc1cccc(CNC(=O)Cc2csc3ccccc23)c1,11.5%,-5.0%,9.1%[59 µM],45.0%,.,.
NC(=O)[C@@H]1CCCNc2c(I)cc([N+](=O)[O-])cc2C(=O)N[C@@H](CO)C(=O)NCC(=O)N1,-0.8%,-6.2%,79.4µM*,44.9%,-13.0%,29.7%
CC(C)=CCC/C(C)=C/CNC(=O)CC1C[C@H](C(=O)N2CCOCC2)[C@@]2(C)c3[nH]c4ccccc4c3CCN2C1=O (stereo not given in full),.,?,.,1.4%,-12.6%,.
CCn1c(SCC(=O)NC2=NCCS2)nnc1C(C)NC(=O)c1ccc(Cl)cc1 (stereo not given),-4.5%,-18.2%,-23.1%,16.8%,-10.4%,13.2%
